C8 TRAIL sens = caspase-8 TRAIL sensitization | NB7+C8 cells + TRAIL, ATPlite viability luminescence | inhibition (viability loss, TRAIL sensitization), % at 10 µM | 1% of 360,000 active;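 active = compounds causing at least 50% loss of cell viability in the single-dose screen, relative to plate controls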
SENP7 inh = inhibitors of human SENP7 protease; Q9BQF6; recombinant SENP7, Z-RLRGG-aminoluciferin luminescence, 40 min; inhibition, % at 5 µM; 1.5% of 330,000 active; AID 434973;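 active = inhibition above about 50% at the single test dose, limit read from the data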;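 note: plate controls were DMSO with enzyme for no effect and no enzyme buffer wells for full effect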
Target sequence (Q9BQF6 706-1050 limits assumed): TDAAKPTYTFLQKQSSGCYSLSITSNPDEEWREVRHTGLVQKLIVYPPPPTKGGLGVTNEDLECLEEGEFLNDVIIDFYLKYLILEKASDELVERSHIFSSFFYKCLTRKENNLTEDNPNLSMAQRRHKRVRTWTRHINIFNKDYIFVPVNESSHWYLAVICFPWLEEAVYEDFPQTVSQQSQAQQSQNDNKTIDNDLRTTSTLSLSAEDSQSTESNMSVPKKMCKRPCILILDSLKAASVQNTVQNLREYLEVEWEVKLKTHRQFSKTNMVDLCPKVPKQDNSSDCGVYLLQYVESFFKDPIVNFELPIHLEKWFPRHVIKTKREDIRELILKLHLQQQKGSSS
SENP6 inh = SENP6 protease inhibition | Q9GZR1 | Recombinant SENP6 catalytic domain, aminoluciferin luminescence | inhibition, % at 10 µM | 1.8% of 330,000 active | AID 2599;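 active = inhibition above about 50% at the single tested dose, limit read from the data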;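 note: plate controls were DMSO wells with enzyme for no effect and DMSO wells lacking enzyme for full effect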
SENP8 block-1 = blocks human SENP8 cleavage of Nedd8 substrate; Q96LD8; recombinant SENP8, Nedd8 substrate fluorescence; inhibition, % at 20 µM; 0.64% of 360,000 active; in the data active = inhibition mostly above about 40%, no sharp cut-off; inactive = mostly below about 27%
SENP8 block-2 = inhibitors of human SENP8 protease; inhibition, % at 10 µM; Q96LD8; purified SENP8, Z-RLRGG-aminoluciferin cleavage, luminescence; 1.2% of 330,000 active; AID 2540; in the data active = inhibition above about 50%
PPC-1+TRAIL kill = compounds killing PPC-1 cancer cells with TRAIL present (potentiator screen, no TRAIL-free arm). PPC-1 cells + TRAIL, ATPLite viability luminescence. cell killing (% activity), % at 4 µM or 5 µM. 0.41% of 220,000 active;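 active = cell killing above 50% in the first pass at 4 µM, then a duplicate retest at 5 µM averaging 50% or more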;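 note: plate controls were cells with TRAIL plus DMSO for no effect and medium-only wells lacking cells for full effect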
SENP8 confirm = human SENP8 inhibition, confirmed; shares compounds with SENP7 inh; Recombinant SENP8, Z-RLRGG-aminoluciferin luminescence, 60 min; inhibition, % at 12.5 µM; 40% of 6,200 active; AID 488912;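 active = mean inhibition across replicates above about 50%, limit read from the data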
SENP6 conf = human SENP6 inhibition, confirmed; shares compounds with SENP7 inh; recombinant SENP6, Z-RLRGG-aminoluciferin luminescence; inhibition, % at 12.5 µM; 58% of 6,200 active; AID 488915
SENP7 confirm = human SENP7 inhibition, confirmed. shares compounds with SENP7 inh. recombinant SENP7, Z-RLRGG-aminoluciferin luminescence, 40 min. inhibition, % at 12.5 µM. 69% of 6,200 active. AID 488917
Casp3 SENP sel = selectivity test for SENP inhibitors: human caspase-3 inhibition | shares compounds with SENP7 inh | purified caspase-3, Z-DEVD-aminoluciferin luminescence, 60 min | 60% of 6,200 active | inhibition, % at 12.5 µM;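 active = mean inhibition above about 50%, limit read from the data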;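 note: plate controls were enzyme with DMSO for no effect and wells without caspase-3 for full effect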
Target sequence (P42574 28-227 limits assumed): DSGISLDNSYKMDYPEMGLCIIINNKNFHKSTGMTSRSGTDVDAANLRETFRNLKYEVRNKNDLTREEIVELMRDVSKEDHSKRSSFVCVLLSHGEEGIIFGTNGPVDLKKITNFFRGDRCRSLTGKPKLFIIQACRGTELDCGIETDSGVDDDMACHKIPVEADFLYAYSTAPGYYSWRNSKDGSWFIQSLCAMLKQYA
Luc interf = counter-screen for SENP inhibitors: luminescence interference; shares compounds with SENP7 inh; Pre-incubated SENP8/Z-RLRGG-aminoluciferin, luciferase luminescence interference; inhibition, % at 12.5 µM; 39% of 6,200 active;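 active = mean inhibition above about 50% when retested at one dose, limit read from the data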;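 note: plate controls were DMSO wells with completed reaction for no effect and substrate without enzyme for full effect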
* hit, by the source's call; nt = not tested or not shown. Most compounds without a hit are left out; they make up all but 3% or so of the library.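 Rule for the calls, unless noted: active = mean inhibition above about 50% in the one-dose retest (limit read from the data); inactive = the rest.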

SMILES | C8 TRAIL sens | SENP7 inh | SENP6 inh | SENP8 block-1 | SENP8 block-2 | PPC-1+TRAIL kill | SENP8 confirm | SENP6 conf | SENP7 confirm | Casp3 SENP sel | Luc interf
COc1cccc(C(=O)N=c2sc3c(C)ccc(OC)c3n2C)c1 | 19 | 97* | 6 | -487 | 68* | 14 | 11 | 22 | 9 | 13 | 19
O=C(/C=C/c1ccc(O)cc1)c1ccccc1 | 12 | 93* | 1 | -43 | 95* | 4 | 15 | 99* | 103* | 92* | 98*
CCOC(=O)Nc1ccc2nc(N3CCCCCC3)sc2c1 | 19 | 33 | 58* | 13 | 25 | 12 | 31 | 30 | 69* | 23 | 22
Cc1cccc(-c2nc3ccccc3c(=O)[nH]2)c1 | 47 | 9 | 9 | -15 | 1 | nt | nt | nt | nt | nt | nt
Cc1cccc(-c2cnn(-c3cccc([N+](=O)[O-])c3)c2N)c1 | -6 | 2 | 5 | 15 | -8 | -9 | nt | nt | nt | nt | nt
C=C(C)[C@H]1CC=C(C)/C(=N/NC(=O)CNc2ccccc2OC)C1 | 4 | -2 | 5 | 8 | -10 | 12 | nt | nt | nt | nt | nt
CCCc1cc(C(=O)Nc2ccc(F)c(Cl)c2)no1 | -1 | 93* | 93* | 12 | 90* | nt | 92* | 93* | 100* | 89* | 82*
Cc1ccc(-c2nc(-c3ccncc3)no2)cc1 | 27 | nt | nt | 14 | nt | nt | nt | nt | nt | nt | nt
O=C(O)c1ccc(NC(=O)c2ccccc2NC(=O)c2ccccc2Cl)cc1 | 2 | -4 | -6 | 12 | -4 | nt | nt | nt | nt | nt | nt
[O-][n+]1c(/C=C/c2ccccc2)ccc2ccccc21 | 12 | 68* | 77* | -36 | 11 | nt | 92* | 92* | 100* | 91* | 89*
Cc1ccc2c(Cl)c(C(=O)N/N=C/c3cccn3C)sc2c1 | 12 | 84* | 39 | -5 | 29 | 29 | 10 | 8 | -5 | 11 | 1
O=C(/C=C/c1ccccc1)n1cnnc1SC/C=C/c1ccccc1 | -12 | 29 | 59* | 13 | 8 | -13 | 39 | 48 | 68* | 32 | 38
O=C(O)c1ccc(N/N=C/c2cccc(F)c2)cc1 | 3 | 84* | 100* | -64 | 97* | 9 | 100* | 100* | 104* | 98* | 99*
CC(/C=N/NC(=O)c1cccc(F)c1)=C\c1ccccc1 | 48 | 79* | 83* | -3 | 67* | nt | 76* | 78* | 95* | 82* | 71*
O=C1CCCCCCCN1Cc1ccccc1 | -3 | -6 | -14 | 14 | -3 | nt | nt | nt | nt | nt | nt
COc1cccc(-c2nc(=S)c3c(o2)CCCC3)c1 | 10 | 0 | 65* | 10 | 34 | 20 | 38 | 21 | 60* | 28 | 25
CC(=O)c1sc(NC(=O)c2ccccc2C)nc1C | 17 | 82* | 79* | 6 | 67* | -5 | 40 | 67* | 93* | 90* | 52*
O=C(Nc1ccc(Cl)cn1)c1ccc2c(Cl)c3c(nc2c1)CCC3 | 57* | 71* | 2 | -3 | 1 | 47 | -20 | -18 | 11 | 27 | 3
N/C(=N\OC(=O)c1cccc2ccccc12)c1cccc([N+](=O)[O-])c1 | 15 | 5 | 6 | 12 | -4 | 2 | nt | nt | nt | nt | nt
O=C1C(=Nc2cccc(Cl)c2)CC(c2ccc(Cl)cc2)N1c1cccc(Cl)c1 (configuration not stated) | -5 | nt | nt | -20 | nt | -4 | nt | nt | nt | nt | nt
Fc1ccccc1CSc1nc2ccccc2[nH]1 | 25 | 85* | 83* | 16 | 79* | 39 | 86* | 85* | 96* | 83* | 86*
O=C(/C=C\Nc1ccccn1)c1ccc(Cl)cc1 | 82* | 8 | 95* | -180 | 95* | 71* | 36 | 77* | 88* | 75* | 31
O=C(CSCc1ccccc1)Nc1ccc(F)c(F)c1 | -2 | -7 | -22 | 13 | -12 | 10 | nt | nt | nt | nt | nt
COc1cc(/C=C(\C#N)c2nc3ccccc3[nH]2)ccc1OC(=O)c1ccco1 | 6 | 73* | 75* | -428 | 83* | 21 | 66* | 67* | 99* | 86* | 27
Cc1ccccc1-c1cc(-c2ccccc2O)on1 | 35 | 97* | 91* | -1 | 81* | 19 | 95* | 96* | 100* | 84* | 93*
SMILES | C8 TRAIL sens | SENP7 inh | SENP6 inh | SENP8 block-1 | SENP8 block-2 | PPC-1+TRAIL kill | SENP8 confirm | SENP6 conf | SENP7 confirm | Casp3 SENP sel | Luc interf
CC(C)C(=O)Nc1cccc(COc2cccc(CN(Cc3ccccc3)C(=O)OC(C)(C)C)c2)c1 | 15 | nt | nt | -2 | nt | nt | nt | nt | nt | nt | nt
O=C(N/N=C/c1cccs1)c1n[nH]c2c1CCC2 | 37 | 77* | 79* | 4 | 50 | 25 | 41 | 70* | 89* | 90* | 51*
Cc1ccnc(NC(=O)c2cc3ccccc3o2)c1 | 86* | 99* | 94* | -4 | 90* | nt | 96* | 97* | 102* | 97* | 94*
O=C(O)c1ccc(Nc2cnc3ccccc3n2)cc1 | -6 | 97* | 93* | -70 | 88* | 9 | 92* | 92* | 100* | 97* | 87*
c1cc2nnnn2nc1N1CCCCC1 | -9 | 58* | 1 | 5 | 5 | 1 | 8 | 6 | -3 | -6 | -8
Cc1ccc(N(C(=O)c2csnn2)C(C(=O)NC2CCCCC2)c2ccncc2)c(C)c1 (configuration not stated) | 12 | -3 | -3 | 9 | 7 | nt | nt | nt | nt | nt | nt
Cc1ccccc1-c1nc(-c2ccc(Br)o2)no1 | 14 | 67* | 72* | 14 | 58* | nt | 22 | 64* | 86* | 45 | 38
COc1cccc(S(=O)(=O)N(C)C[C@@H]2OCc3cn(nn3)CCCC(=O)N([C@H](C)CO)C[C@H]2C)c1 | -21 | nt | nt | 16 | nt | nt | nt | nt | nt | nt | nt
COC(=O)c1ccc(COc2ccc3c(C)c(C)c(=O)oc3c2)o1 | 3 | 30 | 39 | -276 | 54* | 10 | 11 | 10 | 4 | 0 | 2
Cc1cccc2nc(CSc3ccccc3N)cn12 | 16 | -4 | 14 | 10 | -6 | nt | nt | nt | nt | nt | nt
O=C(NCC(=O)N1CCc2ccccc2C1)c1ccccc1Cl | 2 | nt | nt | 3 | nt | nt | nt | nt | nt | nt | nt
O=C(CCc1c[nH]c2ccccc12)N[C@@H](Cc1c[nH]c2ccc(O)cc12)C(=O)O | 3 | -3 | -6 | 6 | -2 | nt | nt | nt | nt | nt | nt
O=C(Nc1ccccc1)SC1CCCCC1 | -1 | nt | nt | 16 | nt | nt | nt | nt | nt | nt | nt
N#CCCN(Cc1cccs1)C(=O)c1ccc(Cl)cc1 | -3 | -20 | 3 | 12 | -10 | 6 | nt | nt | nt | nt | nt

Source: PubChem BioAssay (Sanford-Burnham Center for Chemical Genomics)
